As a reminder, the inhibition is the relative decrease from the control value, in per cent.

The whole screen tested about 340,000 compounds, of which about 1,000 (0.29%) were called active. These entries were drawn from the full list. Entries with a potency or affinity are not part of this list. Values without a mark were called inactive. No stated cut-off is given here; in the data, inconclusive means inhibition above about 27% without an active follow-up result; inactive means below that.

Drawing on PubChem BioAssay AID504329 (Southern Research Specialized Biocontainment Screening …, 2011), this text covers inhibition for 61 compounds.

A short description of this test: H1N1 influenza NS1A inhibitors, functional cell based assay (AID 504329). As to conditions: percent inhibition, at 12.5 µM, stronger effect = higher value.
On to `N=C1c2ccccc2CN1NC(=O)c1ccc(Br)o1`, for which the inhibition was -1.62%.
To `Cc1ccc(Nc2c([N+](=O)[O-])ccc3nonc23)c(C)c1` belongs 24.2%.
`O=[N+]([O-])c1cccc(Nc2c([N+](=O)[O-])ccc3nonc23)c1`: the inhibition is 11.8%.
Next, `COc1ccccc1CNC(=O)CSC1=NCCS1`: -11.3%; `CSc1ccccc1OCc1cc(C(=O)NCCN2CCCC(O)C2)no1` (stereo unspecified): 14.2%.
Next, `CC(NC(=O)COC(=O)C12CC3CC(CC(Br)(C3)C1)C2)c1ccccc1` (stereo unspecified): 4.11%.
To `Cc1ccc(C(=O)N/N=C/c2c(O)ccc3ccccc23)cn1` belongs -7.55%.
On to `O=C(N/N=C/c1c(O)ccc2ccccc12)c1ccc(Br)o1`, for which the inhibition was -3.25%.
With `O=C(N/N=C\c1c(O)ccc2ccccc12)c1cncc(Br)c1`, the inhibition was -2.66%.
As for `CCOc1ccc2ccccc2c1/C=N/NC(=O)c1ccncc1`, the inhibition is -4.1%.
As to `O=C(N/N=C/c1c(O)ccc2ccccc12)c1cccc(C(F)(F)F)c1`, the inhibition is 5.26%.
Next, `O=C(N/N=C\c1c(O)ccc2ccccc12)c1ccc(O)cc1`: 3.55%; `O=C(N/N=C/c1cccc2ccccc12)c1cccnc1`: -1.84%.
To `O=C(NN=Cc1c(O)ccc2ccccc12)c1ccc2c(c1)OCO2` belongs 3.47%.
Next, `COc1ccc(-c2nnnn2-c2ccc(F)cc2F)cc1`: -3.82%.
As to `COP(=O)(OC)C1(O)C(=O)Nc2ccc(Br)cc21` (stereo unspecified), the inhibition was -4.97%.
Next, `Nc1c(C(=O)NCc2ccc3c(c2)OCO3)nnn1Cc1ccc(Br)cc1`: 1.55%; `N#CC(Cc1ccccc1)(Cc1ccccc1)C(=O)NN`: -3.45%; `COC1CCCCC1NS(=O)(=O)c1ccccc1` (stereo unspecified): 1.39%.
Regarding `CCCCC(=O)NC(c1cccc([N+](=O)[O-])c1)c1ccc2cccnc2c1O` (stereo unspecified), the inhibition is 17.2%.
To `CC(=O)NC(c1ccc2ccccc2c1)c1ccc2cccnc2c1O` (stereo unspecified) belongs 23.8%; to `CC(C)C(=O)NC(c1cccc([N+](=O)[O-])c1)c1ccc2cccnc2c1O` (stereo unspecified), 17.9%; to `COc1ccc(C(NC(C)=O)c2ccc3cccnc3c2O)c(OC)c1` (stereo unspecified), 20.8%.
On to `CC(=O)NC(c1ccc(C(C)C)cc1)c1ccc2cccnc2c1O` (stereo unspecified), for which the inhibition was -6.08%.
Consider `CC(C)C(=O)NC(c1ccco1)c1ccc2cccnc2c1O` (stereo unspecified), for which the inhibition was 23.1%.
Next, `C=CCNC(=O)c1onc(CSc2ccc(F)cc2)c1C(=O)NCC=C`: 8.73%; `CCOCCc1nnc(NC(=O)C2CC(=O)N(c3ccc(OCC)cc3)C2)s1` (stereo unspecified): -1.86%.
Next, `C[C@@H]1CC[C@@]2(O[C@H](CCO)C[C@H](O)[C@H]2O)O1`: -1.57%; `CCCSc1nc(-c2ccccc2)cc(C(F)(F)F)c1C#N`: -2.3%; `COc1ccc(N2CCN(C(=O)Cc3ncc(C(F)(F)F)cc3Cl)CC2)cc1`: -8.89%.
Consider `COc1ccc(NS(=O)(=O)c2ccc3c(c2)[C@H]2C=CC[C@H]2[C@@H](c2ccc(C(=O)O)cc2)N3)cc1`, for which the inhibition was 24.1%.
To `O=C(O)c1ccc(NS(=O)(=O)c2ccc3c(c2)C2C=CCC2C(c2ccccc2F)N3)cc1` (stereo unspecified) belongs 18.1%; to `Cn1nnnc1SCC(=O)N1CCc2ccccc21`, -9.92%.
On to `O=C1/C(=C/c2ccncc2)N2CCC1CC2`, for which the inhibition was -8.83%.
To `CC(C)CC(=O)Nc1nnc(SCC(=O)NCC2CCCO2)s1` (stereo unspecified) belongs -4.89%.
Regarding `CCc1nnc(NS(=O)(=O)c2ccc(N/C=C\C(=O)c3ccc(C)cc3)cc2)s1`, the inhibition was 2.79%.
To `COC(=O)c1ccccc1NC(=O)CSc1ncccn1` belongs -13.4%.
Take `Cc1cc(C)nc(NN2C(=O)C=CC2=O)n1`: the inhibition is 0.34%.
`CC(=O)c1ccc(Nc2nc(C)cc(C)n2)cc1`: the inhibition is 0.38%.
To `Cn1c(SCC(=O)Nc2nccs2)nnc1-c1ccncc1` belongs 2.71%; to `CCOC(=O)C(C)Oc1cccc2c(=O)n(CC(=O)NCCc3ccccc3)ccc12` (stereo unspecified), 0.03%; to `CC(C)C(OC(=O)c1cccs1)C(=O)NCc1ccc2c(c1)OCO2` (stereo unspecified), -1.71%.
Next, `Cc1cccc(NC(=O)c2ccc3nccnc3c2)c1C`: 0.36%; `COc1cc(NC(=O)c2ccccc2F)c(OC)cc1NC(=O)CN1CCCCC1`: -0.03%.
Next, `N/C(=N\OC(=O)Cc1ccccc1[N+](=O)[O-])c1ccccn1`: -3.44%; `N/C(=N\OC(=O)Cc1ccccc1)c1ccccn1`: -5.24%.
For `Cc1c(OC(C)C(=O)NCC(O)c2ccccc2)ccc2c3c(c(=O)oc12)CCC3` (stereo unspecified), the inhibition was 3.79%.
As to `CNC(=O)c1c(NC(=O)c2ccc(S(=O)(=O)N3CCCCC3C)cc2)sc2c1CCN(C)C2` (stereo unspecified), the inhibition was -4.17%.
In the case of `CCc1ccc(Nc2n[n+](-c3ccccc3)c(-c3cccc(C)c3)s2)cc1`, the inhibition was -15%.
To `CCc1ccc(Nc2n[n+](-c3ccccc3)c(-c3cccc(Cl)c3Cl)s2)cc1` belongs -1.96%.
To `Fc1ccc(-[n+]2nc(Nc3ccccc3)sc2-c2c3ccccc3cc3ccccc23)cc1` belongs 10.5%; to `Fc1ccc(-[n+]2nc(Nc3ccccc3)sc2-c2cccc(Cl)c2Cl)cc1`, 1.31%; to `COc1ccc(S(=O)(=O)CCC(=O)N2CC(=O)N(CCc3ccccc3)C(=O)C2)cc1`, -13.4%.
To `CSc1ncc(/C=C2/C(=O)NC(=O)N(C)C2=O)cn1` belongs 6.14%.
As for `CC1Cc2ccccc2N1C(=O)c1ccc2c(c1)OCO2` (stereo unspecified), the inhibition is -9.71%.
Turning to `CCCOc1cccc(OCC(=O)Nc2nc3ccccc3[nH]2)c1`, the inhibition was -2.2%.
In the case of `CC(C)/C=C1\CC/C(=C\c2ccc(N(C)C)cc2)C1=O`, the inhibition is -9.13%.
Regarding `CN(C)c1ccc(/C=C2\CCC/C(=C\c3ccccc3)C2=O)cc1`, the inhibition is -5.05%.
`O=C1C(=O)N(CCCn2ccnc2)C(c2ccc(Cl)cc2)/C1=C(\O)c1ccc2c(c1)OCCO2` (stereo unspecified): the inhibition is 4.67%.
Consider `Cc1ccc(SCC(=O)NCCc2ccccc2)cc1`, for which the inhibition was 4.08%.
Next, `O=C(Nc1ccc2c(c1)OCO2)C1COc2ccccc2O1` (stereo unspecified): -3.64%.
